A short description of assay [1]: NS1 protein of Zika virus - qHTS assay to identify small molecule inhibitors in human HEK 293 cells (AID 1347053). Note: series mostly up to about 46 µM; nearly all actives have a fitted effect of over 55% in size. In short, it runs like this:
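In this cell-based screen, HEK 293 cultures received compound for one hour before Zika MR766 at MOI = 0.5. NS1 was quantified 24 hours later by TR-FRET, normalized to virus-free wells and infected wells.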

Assay [2] deals with T1, Tyrosine-protein phosphatase non-receptor type substrate 1 (Homo sapiens) + Leukocyte surface antigen CD47 (Homo sapiens) (UniProt P78324+Q08722). The assay can be described thus: CD47-SIRPalpha protein protein interaction - LANCE assay qHTS validation (AID 1347057; active = well fitted curve in the direction sought with a large enough effect in the signal ratio, with a control signal flat, not every such curve was filed as active; the % refers to the signal ratio; note: series mostly up to about 38 µM). The procedure, abridged:
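Inhibition of soluble CD47/SIRPalpha ectodomain association by titrated compounds, measured as 665/615 nm time-resolved FRET ratio after sequential 30 min room-temperature incubations.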

For assay [3], the target named is T1, Tyrosine-protein phosphatase non-receptor type substrate 1 (Homo sapiens) + Leukocyte surface antigen CD47 (Homo sapiens). The assay can be described thus: CD47-SIRPalpha protein protein interaction - HTRF assay qHTS validation (AID 1347058; active = well fitted curve in the direction sought with a large enough effect in the signal ratio, not every such curve was filed as active; the % refers to the signal ratio; note: series mostly up to about 38 µM). The procedure, abridged: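 Soluble extracellular domains (6His-CD47, Avi-tag-biotinylated SIRPalpha) in PBS pH 7.4 with 0.05% IGEPAL CA-630. Compounds were preincubated 30 min at RT with CD47 and anti-His-Eu, then SIRPalpha and SAV-XL665 were added. TR-FRET 665/615 ratio.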

Assay [4] shares this target. The assay can be described thus: CD47-SIRPalpha protein protein interaction - Alpha assay qHTS validation (AID 1347059).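 Note: bead proximity luminescence from CD47 binding SIRPalpha after compound preincubation with SIRPalpha.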 In short, it runs like this: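 AlphaScreen signal between CD47-His (12.5 nM) and biotin-SIRPalpha (25 nM) soluble extracellular domains, bead-captured via Ni-NTA and streptavidin. Compounds, in 7-point titrations, met SIRPalpha 30 min before CD47; PBS pH 7.4 with 0.05% IGEPAL.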

For assay [5], the target named is Parathyroid hormone/parathyroid hormone-related peptide receptor (Homo sapiens) (UniProt Q03431). The assay can be described thus: qHTS for PTHR1 Agonists: Optimization Screen against the NCGC LOPAC library (AID 1347079).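 Note: GloSensor cAMP luminescence in HEK-293 GP2 cells expressing human PTHR1 with IBMX.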 In short, it runs like this: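 HEK-293 GP2 cells, PTHR1 + GloSensor cAMP; 3000 cells/well, o/n. Luciferin + IBMX 0.5mM each (stock), 1 hr 37C. Cpd titration, 1 hr 37C. Lum after 15 min RT. Ctrl M-PTH(1-15) top 10uM.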
Sequence of Parathyroid hormone/parathyroid hormone-related peptide receptor (Homo sapiens) (Q03431 whole entry, looked up): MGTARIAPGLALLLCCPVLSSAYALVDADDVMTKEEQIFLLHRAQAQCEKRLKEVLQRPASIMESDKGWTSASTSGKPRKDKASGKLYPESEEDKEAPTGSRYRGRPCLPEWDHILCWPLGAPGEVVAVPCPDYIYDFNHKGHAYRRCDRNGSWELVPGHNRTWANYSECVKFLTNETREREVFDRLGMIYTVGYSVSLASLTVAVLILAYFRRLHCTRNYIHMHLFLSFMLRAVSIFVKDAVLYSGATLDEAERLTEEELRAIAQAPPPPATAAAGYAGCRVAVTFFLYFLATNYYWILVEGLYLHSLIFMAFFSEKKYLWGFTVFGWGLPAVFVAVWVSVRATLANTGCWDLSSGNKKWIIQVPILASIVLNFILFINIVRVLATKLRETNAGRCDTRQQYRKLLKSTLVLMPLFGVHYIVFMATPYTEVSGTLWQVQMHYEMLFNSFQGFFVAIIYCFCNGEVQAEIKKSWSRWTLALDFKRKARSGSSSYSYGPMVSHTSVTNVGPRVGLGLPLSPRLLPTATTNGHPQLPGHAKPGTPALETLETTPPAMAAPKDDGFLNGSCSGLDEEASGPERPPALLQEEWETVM

For assay [6], the target named is N-terminal Xaa-Pro-Lys N-methyltransferase 1 (Homo sapiens) (UniProt Q9BV86). The assay can be described thus: qHTS Assay for Inhibitors of N-terminal methyltransferase 1 (NTMT1): LOPAC validation of the NTMT1 SAHH-coupled ThioGlo3 Assay (AID 1347143).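 Note: SAH from peptide methylation measured as thiol fluorescence via SAHH coupling and ThioGlo3; nearly all actives have a fitted effect of over 70% in size.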 Note: potency is the fitted concentration of half-maximal effect. In short, it runs like this: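 NTMT1 125nM + cpds (various conc.), 1 min RT; add SAM 100uM/SAHH 10uM/ThioGlo3 15uM (addition mix). SAHH-coupled thiol detection, Ex340/Em450, t0 and 30 min RT; signal normalized to background. LOPAC 1280-cpd pilot.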
Sequence of N-terminal Xaa-Pro-Lys N-methyltransferase 1 (Homo sapiens) (Q9BV86 whole entry, looked up): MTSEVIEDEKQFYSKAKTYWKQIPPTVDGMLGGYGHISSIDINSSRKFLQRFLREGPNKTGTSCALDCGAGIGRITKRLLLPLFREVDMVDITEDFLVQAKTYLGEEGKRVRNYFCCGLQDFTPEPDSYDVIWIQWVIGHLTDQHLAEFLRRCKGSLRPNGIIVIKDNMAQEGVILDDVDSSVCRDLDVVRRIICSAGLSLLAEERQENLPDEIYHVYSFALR

Another assay addresses Furin (Homo sapiens) (UniProt P09958). In words: Furin counterscreen qHTS for Zika virus inhibitors (AID 1347149). Note: nearly all actives have a fitted effect of over 70% in size. Note: potency is the fitted concentration of half-maximal effect. The procedure, abridged:
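Counterscreen measures cleavage of 2 microM BOC-RVRR-AMC, below its ~15 microM Km, by 5 nM full-length human furin at pH 7.0 after a 15-min compound preincubation. Inhibition derives from the 15-min fluorescence increase at 37C.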

For assay [7], the system named is Zika virus NS2B-NS3 protease (unlinked). The assay can be described thus: Optimization of GU AMC qHTS for Zika virus inhibitors: Unlinked NS2B-NS3 protease assay (AID 1347151). Note: nearly all actives have a fitted effect of over 80% in size. Note: potency is the fitted concentration of half-maximal effect. The procedure, abridged:
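Unlinked protease (25 nM final); buffer 10 mM Tris-HCl pH 8.0 + 0.01% Tween 20; AMC substrate; 15 min RT, dark; Δfluorescence normalized to no-inhibitor/no-enzyme controls; 4-parameter Hill fit.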

The test system of assay [8] is Zika virus NS2B-NS3 protease (linked construct). The assay can be described thus: Confirmatory screen NINDS AMC qHTS for Zika virus inhibitors (AID 1347152). Note: nearly all actives have a fitted effect of over 70% in size. Note: potency is the fitted concentration of half-maximal effect. The procedure, abridged:
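Enzyme (1 nM, linked construct) was preincubated with compound for 15 minutes at room temperature in 10 mM Tris-HCl pH 8.0 with 0.01% Tween 20. Bz-Nle-Lys-Arg-Arg-AMC was then added to 10 microM, and AMC fluorescence was recorded immediately and after 15 minutes.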

Assay [9] deals with Zika virus NS2B-NS3 protease (unlinked complex). The assay can be described thus: Confirmatory screen GU AMC qHTS for Zika virus inhibitors (AID 1347153). Note: nearly all actives have a fitted effect of over 70% in size. The procedure, abridged:
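Noncovalent NS2B hydrophilic domain/NS3 protease complex (25 nM) in 10 mM Tris-HCl pH 8.0, 0.01% Tween 20 was preincubated 15 min at room temperature with compounds. Then 10 µM AMC substrate (Km 18.3 µM) was added; fluorescence was read over 15 min and fitted to a 4-parameter Hill equation.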

28 molecules from PubChem BioAssay (NCATS) can be followed below.

Results filed as inconclusive are left out. Active and inactive are the calls of the source. Unless noted, calls come from the whole dose curve; as a rule, active = well fitted curve in the direction sought with a large enough effect; inconclusive = small, poorly fitted or top-dose-only effect, or another doubt; inactive = no such curve, though single readings can be large; an effect the other way counts as inactive or inconclusive.

T1 sequence (P78324 whole entry, looked up, the tested form may be a part): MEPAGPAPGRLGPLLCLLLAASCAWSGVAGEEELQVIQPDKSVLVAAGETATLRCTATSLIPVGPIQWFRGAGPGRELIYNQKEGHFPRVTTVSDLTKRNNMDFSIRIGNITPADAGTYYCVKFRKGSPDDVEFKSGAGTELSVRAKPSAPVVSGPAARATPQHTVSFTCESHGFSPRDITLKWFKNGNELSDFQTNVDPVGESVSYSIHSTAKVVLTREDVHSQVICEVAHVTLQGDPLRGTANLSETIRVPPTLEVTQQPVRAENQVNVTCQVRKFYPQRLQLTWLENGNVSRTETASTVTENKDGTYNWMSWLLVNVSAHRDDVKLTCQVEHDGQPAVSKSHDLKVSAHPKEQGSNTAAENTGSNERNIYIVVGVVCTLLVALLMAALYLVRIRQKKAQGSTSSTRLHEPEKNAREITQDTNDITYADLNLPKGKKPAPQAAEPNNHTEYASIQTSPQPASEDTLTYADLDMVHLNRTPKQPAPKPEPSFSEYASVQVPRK
T1 sequence (Q08722 whole entry, looked up, the tested form may be a part): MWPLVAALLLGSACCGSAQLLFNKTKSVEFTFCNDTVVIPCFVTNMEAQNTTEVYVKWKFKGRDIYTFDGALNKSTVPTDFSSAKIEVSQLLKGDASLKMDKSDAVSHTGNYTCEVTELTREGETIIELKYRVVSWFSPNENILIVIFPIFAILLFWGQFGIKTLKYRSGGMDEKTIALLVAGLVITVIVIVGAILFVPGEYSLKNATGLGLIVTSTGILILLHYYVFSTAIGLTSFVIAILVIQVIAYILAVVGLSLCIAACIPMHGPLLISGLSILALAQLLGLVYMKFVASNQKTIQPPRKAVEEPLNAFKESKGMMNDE
Sequence of Furin (Homo sapiens) (P09958 whole entry, looked up): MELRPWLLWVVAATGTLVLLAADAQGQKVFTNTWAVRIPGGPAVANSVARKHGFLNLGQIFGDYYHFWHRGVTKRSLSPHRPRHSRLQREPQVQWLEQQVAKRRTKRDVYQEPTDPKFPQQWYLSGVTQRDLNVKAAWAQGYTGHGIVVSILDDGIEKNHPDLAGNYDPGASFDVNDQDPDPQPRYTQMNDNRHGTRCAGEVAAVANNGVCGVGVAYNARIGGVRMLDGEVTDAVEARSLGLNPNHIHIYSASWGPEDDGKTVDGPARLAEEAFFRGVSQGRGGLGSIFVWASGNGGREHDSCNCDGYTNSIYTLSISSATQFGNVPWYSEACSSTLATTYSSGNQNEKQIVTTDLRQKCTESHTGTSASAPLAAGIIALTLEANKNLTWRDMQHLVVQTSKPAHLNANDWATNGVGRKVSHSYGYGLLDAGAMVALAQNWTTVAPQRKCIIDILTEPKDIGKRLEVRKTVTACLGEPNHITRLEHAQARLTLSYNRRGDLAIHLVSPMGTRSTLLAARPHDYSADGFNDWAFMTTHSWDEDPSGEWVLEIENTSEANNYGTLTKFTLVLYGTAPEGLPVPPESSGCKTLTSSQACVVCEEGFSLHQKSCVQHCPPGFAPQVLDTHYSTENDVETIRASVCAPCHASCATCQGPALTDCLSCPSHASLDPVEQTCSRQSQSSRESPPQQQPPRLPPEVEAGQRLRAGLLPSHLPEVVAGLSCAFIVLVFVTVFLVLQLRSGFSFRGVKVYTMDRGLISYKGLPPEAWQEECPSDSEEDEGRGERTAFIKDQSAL

As to `COc1cccc(OC)c1OCCNCC1CSc2ccccc2O1` (stereo not given), the Potency result in assay [1], in assay [2], in assay [4] and in [5] was “inactive” throughout. For the same molecule, the outcome in assay [3] was inactive.

Consider `C=CCN1CCc2c(cc(O)c(O)c2Br)[C@@H](c2ccccc2)C1`, for which the Potency entry (in assay [1]; in assay [2]; in assay [4]; in [5]; with Furin (Homo sapiens); in [8]) was “inactive” each time. Further, the Potency entry in assay [9] was “inactive”. In addition, the result in assay [3] was inactive. Further, the Potency in [6] is 35.5 µM (active); in assay [7] it was 18.9 µM (active).

With `C[C@@]1(C2CCCC2)Cc2cc(OCC(=O)O)c(Cl)c(Cl)c2C1=O`, the Potency result in assay [1], in [2], in [4], in assay [5] and in assay [6] was “inactive” throughout. Moreover, in assay [3], the result was inactive.

Consider `NCCNS(=O)(=O)c1cccc2c(Cl)cccc12`, for which the Potency entry in assay [1], in [2], in assay [4] and in assay [5] was “inactive” each time. Also, the outcome in [3] was inactive.

For `CCCOC(=O)c1c(-c2ccccc2)nc(CC)c(C(=O)SCC)c1CCC`, the Potency result in assay [1], in [2], in assay [4], in assay [5] and in assay [6] was “inactive” in each case. Also, in assay [3], the outcome was inactive.

For the molecule `Nc1ncnc2c1ncn2C1CCCC1`, the Potency result in assay [1], in assay [2], in assay [4], in assay [5], in assay [6] and in assay [7] was “inactive” throughout. Besides, the outcome in assay [3] was inactive.

Regarding `COC(=O)C(C)(N)Cc1ccc(O)cc1` (stereo not given), the Potency result in assay [1], in [2], in assay [4], in assay [5] and in [6] was “inactive” each time. The outcome in assay [3] was inactive.

For `Cc1cc(Cn2cnc3c2C[C@@H](C(=O)O)N(C(=O)C(c2ccccc2)c2ccccc2)C3)ccc1N`, the Potency result in assay [1], in assay [2], in [4], in [5] and in assay [6] was “inactive” throughout. Besides, the outcome in [3] was inactive.

For `C=C1C[C@@]23CC[C@H]4[C@@](C)(CCC[C@@]4(C)C(=O)OC4OC(CO)C(O)C(O)C4O)[C@@H]2CC[C@]1(OC1OC(CO)C(O)C(O)C1OC1OC(CO)C(O)C(O)C1O)C3` (stereo not given in full), the Potency result in assay [1], in [2], in [4], in [5] and in assay [6] was “inactive” in each case. In addition, in assay [3], the result was inactive.

On to `CN1CCC2(CCN3CCc4c(oc5ccccc45)C3C2)N(C)C1=O` (stereo not given), for which the Potency entry in assay [1], in [2], in assay [4] and in assay [5] was “inactive” throughout. The outcome in [3] was inactive.

As for `COc1cc(N)c(Cl)cc1C(=O)OCCN1CCCCC1`, the Potency result in assay [1], in assay [2], in assay [4], in [5] and in [6] was “inactive” each time. In addition, the outcome in [3] was inactive.

On to `COc1cc2c(CCNC(C)=O)c[nH]c2cc1O`, for which the Potency result in assay [1], in assay [2], in [4], in assay [5], in assay [6] and in assay [8] was “inactive” each time. Also, the Potency result in assay [9] was “inactive”. Moreover, the outcome in assay [3] was inactive. Besides, the Potency is 27.1 µM (active) with Furin (Homo sapiens) and 26.7 µM (active) in assay [7].

On to `CC1=C(/C=C/C(C)=C/C=C/C(C)=C\C(=O)O)C(C)(C)CCC1`, for which the Potency entry in assay [1], in assay [2], in [4] and in [5] was “inactive” throughout. Further, the result in [3] was inactive.

`N[C@H](C(=O)O)[C@H]1C[C@@H]1C(=O)O`: the Potency entry in assay [1], in [2], in [4], in assay [5], in [6] and in assay [7] was “inactive” in each case. For the same molecule, the outcome in assay [3] was inactive.

For `CC(N)=O`, the Potency result in assay [1], in assay [2], in assay [4], in assay [5] and in assay [6] was “inactive” throughout. Moreover, the result in assay [3] was inactive.

Regarding `CNC(=O)c1cc2c(cn1)[nH]c1ccccc12`, the Potency entry in [1], in [2], in assay [4], in assay [5] and in assay [9] was “inactive” each time. Further, in assay [3], the outcome was inactive. Also, the Potency in assay [6] was 56.2 µM (active); with Furin (Homo sapiens), 24.1 µM (active); in assay [7] it was 26.7 µM (active); in [8], 24.1 µM (active).

With `O=C(O)C1=CCNCC1`, the Potency entry in assay [1], in [2], in assay [4], in assay [5] and in assay [6] was “inactive” each time. Besides, the outcome in assay [3] was inactive.

As for `Cc1nc(N=Nc2ccc(C(=O)O)cc2)c(COP(=O)(O)O)c(C=O)c1O`, the Potency entry in assay [1], in [2], in [4], in assay [5] and in assay [6] was “inactive” in each case. For the same molecule, in [3], the outcome was inactive.

In the case of `N[C@H](C(=O)O)[C@H](Cc1ccccc1)C(=O)O`, the Potency entry in assay [1], in assay [2], in assay [4], in assay [5], in assay [6] and in assay [7] was “inactive” throughout. The outcome in [3] was inactive.

Consider `NCC(O)c1ccc(O)c(O)c1` (stereo not given), for which the Potency result in assay [1], in assay [2], in assay [4] and in assay [5] was “inactive” throughout. The outcome in assay [3] was inactive.

Turning to `C=CCNc1ncnc2ccc(Br)cc12`, the Potency entry in assay [1], in assay [2], in [4], in assay [5], in assay [6] and in assay [7] was “inactive” each time. Besides, in assay [3], the result was inactive.

Take `O=C(O)c1cc2cc(F)ccc2[nH]1`: the Potency entry in assay [1], in assay [2], in assay [4] and in assay [5] was “inactive” each time. In assay [3], the result was inactive. Moreover, in assay [6], the Potency was 56.2 µM (active).

Consider `CN(C)CCC(c1ccc(Br)cc1)c1ccccn1` (stereo not given), for which the Potency entry in assay [1], in assay [2], in assay [4], in [5], in [6] and in [7] was “inactive” in each case. Moreover, the result in assay [3] was inactive.

Regarding `COc1cc(CNC(=O)CCCCCCC(C)C)ccc1O`, the Potency result in [1], in assay [2], in [4] and in assay [5] was “inactive” in each case. In assay [3], the result was inactive.

As for `Oc1cc(O)c2c(c1)O[C@H](c1ccc(O)c(O)c1)[C@@H](O)C2`, the Potency entry in [1], in assay [2], in assay [4] and in [5] was “inactive” throughout. The outcome in assay [3] was inactive. Further, the Potency in assay [6] was 44.7 µM (active).

With `NC1(C(=O)O)CCc2cc(C(=O)O)ccc21` (stereo not given), the Potency entry in [1], in assay [2], in [4] and in [5] was “inactive” in each case. For the same molecule, in assay [3], the outcome was inactive. In assay [6], the Potency was 50.1 µM (active).

For `CCCCS(=N)(=O)CC[C@H](N)C(=O)O` (stereo not given in full), the Potency entry in assay [1], in assay [2], in assay [4], in assay [5], in assay [6] and in [7] was “inactive” each time. Besides, in [3], the outcome was inactive.

Regarding `Brc1c(Br)c(Br)c2[nH]cnc2c1Br`, the Potency entry in assay [1], in assay [2], in assay [4] and in [5] was “inactive” throughout. Moreover, the result in [3] was inactive. Besides, the Potency in assay [6] was 50.1 µM (active).
